# Reference: PubChem BioAssay AID652054 (National Center for Advancing Translational Sciences (NCATS), 2013)
# About 9,100 (2.5%) of roughly 360,000 compounds were called active. Inconclusive results (about 4%) are left out. Cut-off read from the data, not from the text of the source: active = max response below about -50%; inconclusive = no clear call, values can overlap the other calls; inactive = above that. For the sample, actives were picked, then their nearest neighbours and some compounds at random.
# Target: D(3) dopamine receptor (Homo sapiens) (UniProt P35462)
# Sequence (P35462 whole entry, looked up): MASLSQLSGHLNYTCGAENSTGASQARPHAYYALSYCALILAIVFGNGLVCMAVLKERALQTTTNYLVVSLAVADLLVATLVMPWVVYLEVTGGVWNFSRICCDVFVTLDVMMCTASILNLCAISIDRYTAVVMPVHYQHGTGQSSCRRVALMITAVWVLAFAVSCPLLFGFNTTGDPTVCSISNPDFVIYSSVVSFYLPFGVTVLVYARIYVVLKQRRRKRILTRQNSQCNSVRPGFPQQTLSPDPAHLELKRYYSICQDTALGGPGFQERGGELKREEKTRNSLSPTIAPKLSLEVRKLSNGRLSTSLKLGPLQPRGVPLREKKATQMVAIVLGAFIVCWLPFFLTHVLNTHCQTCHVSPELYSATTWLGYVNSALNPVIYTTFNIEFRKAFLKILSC
# Assay: qHTS of D3 Dopamine Receptor Antagonist: qHTS
# Conditions: D3R cells, DiscoveRx beta-arrestin luminescence, antagonist mode; stronger effect = lower value
# Summary of the method: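 Cells plated overnight at 1500 cells/well, then exposed to library compounds with dopamine controls for 90 minutes at 37 degrees C. DiscoveRx reagent added for 30–60 minutes at room temperature; luminescence read, quantitative HTS format.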
# % is set by controls: 0 for no effect and ±100 for the full control effect.
row,Structure (SMILES),"max response, negative = inhibition"
1,O=S(=O)(c1cccc(C(F)(F)F)c1)N1c2ccccc2-n2cccc2C1c1cccnc1 (stereo not drawn),9.86% (inactive)
2,CCCCCNC(=O)C(c1ccc(OC)cc1)n1c(=O)c(-c2ccccc2)nc2ccccc21 (stereo not drawn),3.45% (inactive)
3,CCOc1ccccc1NC(=O)Nc1cc(OC)ccc1OC,-69.8% (active)
4,O=C(OC1CC2CC1[C@H]1CCCCN1C2=O)N1CCOCC1 (stereo partly drawn),3.81% (inactive)
5,COc1ccc(S(=O)(=O)N2CCC(C(=O)NCCC(=O)Nc3ccccc3OC)CC2)cc1,23.8% (inactive)
6,c1ccc(-c2cnc(CN3CCN(c4ccccc4)CC3)o2)cc1,-58.1% (active)
7,Clc1cccc(Cl)c1OCCOCCNCc1ccccc1,43.5% (inactive)
8,O=C(NCCS(=O)(=O)NCc1ccc(F)cc1)c1ccccc1,-8.19% (inactive)
9,COC(=O)c1ccc2nc(-c3ccc(F)cc3)c(Cc3ccc(C)cc3)n2c1,19.7% (inactive)
10,Cc1cccc(OCC(=O)Nc2ccc(NC(=O)c3ccco3)c(C)c2)c1,-6.83% (inactive)
11,CN1OC[C@@H]2CN(S(=O)(=O)c3cccc(C(F)(F)F)c3)[C@H](c3ccc(-c4cc5ccccc5o4)cc3)C[C@@H]21,-12% (inactive)
12,O=C(Nc1ccc(F)cc1F)N1CCCN(CCOc2ccccc2)CC1,-70.2% (active)
13,OCCC1CN(Cc2cnc(-c3ccccc3)s2)CCN1CCc1ccccc1 (stereo not drawn),-27.8% (inactive)
14,CC(NC(=O)c1cccc(S(=O)(=O)N2CCc3ccccc3C2)c1)c1ccco1 (stereo not drawn),4.52% (inactive)
15,CC(C)[C@H](NC(=O)OCc1ccccc1)C(=O)OCc1ccccc1,-14.6% (inactive)
16,CCOc1c2ccc(C(=O)NCc3ccc4c(c3)OCO4)cc2nn1C,21.7% (inactive)
17,O=C(/C=C/[C@H]1O[C@@H](n2cnc3c(NC(=O)c4ccccc4)ncnc32)[C@H](O)[C@@H]1O)NCc1ccccc1,0% (inactive)
18,Cc1cc(=O)oc2c(C)c(OC(C)C(=O)NC3CCN(Cc4ccccc4)CC3)ccc12 (stereo not drawn),4.52% (inactive)
19,CC(=O)N/C(=C\c1ccccc1)C(=O)OC(C)C(=O)N(C)c1ccccc1 (stereo not drawn),-13.3% (inactive)
20,COc1ccccc1CNC(=O)CCn1c(=O)sc2ccccc21,-166% (active)
21,O=C(NCc1ccc(F)cc1)c1cc(C2CCCCN2C(=O)C2CCCCC2)on1 (stereo not drawn),2.42% (inactive)
22,Cc1c(NC(=O)c2cc(-c3ccc(Br)cc3)on2)c(=O)n(-c2ccccc2)n1C,-15% (inactive)
23,Cn1c(-c2ccc(F)cc2)cnc1SCC(=O)NNC(=O)Cc1ccccc1,-14.6% (inactive)
